Reference: article PMC5540273 (PLoS ONE, 2017)

What follows are molecules tested on JAK2(JH1domain-catalytic). Conditions: concentration: 1 μM, replicates: in singlicate; n = 1.
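Further: KINOMEscan kinase panel screen.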

Structure (SMILES)	%Inh [%]
COc1cc2ncn(-c3cc(OCc4ccncc4)c(C(N)=O)s3)c2cc1OC [GSK336313]	0
OCCCNc1nccc(-c2c(-c3cccc(C(F)(F)F)c3)nn3cc(C(F)(F)F)ccc23)n1 [GW630813]	0
Cc1ccc(Oc2ccc(Nc3ncnc4cc[nH]c34)cc2C)cn1	18
COc1cc(Nc2nccc(N3CCC(NC(=O)C(C)c4ccc(Cl)cc4)C3)n2)cc(OC)c1OC (stereo not drawn) [GSK1379757]	86
Nc1nc(N)c2nc(-c3ccccc3)[nH]c2n1 [SKF-12778]	50
COc1cc(OC)cc(-c2cc3cnc(N)nc3nc2NC(=O)NC(C)(C)C)c1	0
COc1cc2nccc(Nc3cccc(Oc4ccccc4)c3)c2cc1OC.Cl [GW284543]	0
CCn1c(-c2ccoc2)nc2cnccc21 [SB-733887]	16
CCn1c(-c2nonc2N)nc2ccccc21 [SB-693162/GW549034]	0
COC(=O)c1c(-c2ccccc2)c2cc(C)ccc2c(=O)n1Cc1ccccc1	0
CCCNC(=O)Nc1ccc(Oc2ncnc3ccn(C)c23)cc1	1
COc1ccc(-c2coc3ccc(-c4nnc(SCc5cccc(C#N)c5)o4)cc23)cc1	12
CCC(=O)c1c(-c2ccccc2)c2cc(Cl)ccc2c(=O)n1Cc1cc(S(C)(=O)=O)n(CC(F)F)n1	0
CN1C(=O)C(Nc2ccccc2)=C(c2ccccc2)C1=O [SB-300079]	42
Cc1ccccc1COc1cc(-n2cnc3cc(Cl)ccc32)sc1C(N)=O [GW813349]	17
COc1cc2ncn(-c3cc(OCCCc4ccccc4)c(C(N)=O)s3)c2cc1OC [GSK205189]	1
COc1cc2ncn(-c3cc(OCc4ccncc4Br)c(C(N)=O)s3)c2cc1OC [GW854278]	0
O=C1NC(=O)C(c2ccccc2)=C1Nc1cccc(O)c1 [SB-390534]	15

Structure (SMILES)	%Inh [%]
Cc1cccc(-c2nc(Nc3ccc4c(cnn4C)c3)c3ccccc3n2)n1 [GW876731]	26
COc1ccc(CNC(=O)NC2CCN(c3ccnc(Nc4ccc(F)cc4)n3)C2)cc1 (stereo not drawn) [GSK1379706]	39
O=C(NCCNc1ccnc(Nc2ccc(F)cc2)n1)Nc1ccc2c(c1)OCO2 [GSK1379882]	100
CCS(=O)(=O)c1ccc(OC)c(Nc2ncc(-c3ccc(F)cc3)o2)c1.Cl [GW591947]	8
COC(=O)c1c(-c2ccccc2)c2cc(Br)ccc2c(=O)n1Cc1ccc(NC(=O)CCC(=O)O)cc1	0
O=C(Nc1n[nH]c2cc(-c3ccccc3F)ccc12)C1CC1 [SB-733371]	27
Cc1nn2c(=O)cc(N3CCOCC3)nc2n1Cc1cccc(Cl)c1Cl [GSK2342769]	6
O=c1cc(N2CCOCC2)nc2n(Cc3ccc(F)c(Cl)c3)ccn12 [GSK2297099]	100
Cc1nnc(-c2ccc(C)c(-c3ccc(C(=O)O)cc3)c2)o1 [GW608005]	24
Cc1c(Cn2c(C)nn3c(=O)cc(N4CCO[C@H](C)C4)nc23)cccc1C(F)(F)F [GSK2373690]	14
Nc1ncnc2c1ncn2-c1cccc(F)c1 [SKF-97560]	39
Nc1ncnc2c1ncn2-c1ccc(Cl)cc1 [AH2635]	4
CC(C)(C)c1ccc(C(=O)Nc2cn3cc(-c4ccccc4)ccc3n2)cc1	0
Nc1nc(-c2ccccc2F)c(-c2ccnc3ccccc23)s1 [GW560459]	9
CCC(=O)c1c(-c2ccccc2)c2cc(Cl)ccc2c(=O)n1Cc1cc(C(=O)NC2CC2)n(C)n1	0
CCS(=O)c1ccc(-c2coc3ccc(-c4nnc(C)o4)cc23)cc1 (stereo not drawn)	23
COc1ccc(-c2cc3c(C)nc(N)nc3n([C@H]3CC[C@H](OCCO)CC3)c2=O)cn1	0
O=C(Nc1ccc2c(c1)OCO2)NC1CCN(c2ccnc(NCc3ccc(F)cc3)n2)CC1 [GSK1379859]	0

These molecules were tested on JAK3(JH1domain-catalytic). Conditions: concentration: 1 μM, replicates: in singlicate; n = 1.

Structure (SMILES)	%Inh [%]
COc1cc2ncn(-c3cc(OCc4ccncc4)c(C(N)=O)s3)c2cc1OC [GSK336313]	0
OCCCNc1nccc(-c2c(-c3cccc(C(F)(F)F)c3)nn3cc(C(F)(F)F)ccc23)n1 [GW630813]	0
Cc1ccc(Oc2ccc(Nc3ncnc4cc[nH]c34)cc2C)cn1	0
COc1cc(Nc2nccc(N3CCC(NC(=O)C(C)c4ccc(Cl)cc4)C3)n2)cc(OC)c1OC (stereo not drawn) [GSK1379757]	0
Nc1nc(N)c2nc(-c3ccccc3)[nH]c2n1 [SKF-12778]	39
COc1cc(OC)cc(-c2cc3cnc(N)nc3nc2NC(=O)NC(C)(C)C)c1	0
COc1cc2nccc(Nc3cccc(Oc4ccccc4)c3)c2cc1OC.Cl [GW284543]	0
CCn1c(-c2ccoc2)nc2cnccc21 [SB-733887]	0
CCn1c(-c2nonc2N)nc2ccccc21 [SB-693162/GW549034]	0
COC(=O)c1c(-c2ccccc2)c2cc(C)ccc2c(=O)n1Cc1ccccc1	0
CCCNC(=O)Nc1ccc(Oc2ncnc3ccn(C)c23)cc1	0
COc1ccc(-c2coc3ccc(-c4nnc(SCc5cccc(C#N)c5)o4)cc23)cc1	0
CCC(=O)c1c(-c2ccccc2)c2cc(Cl)ccc2c(=O)n1Cc1cc(S(C)(=O)=O)n(CC(F)F)n1	0
CN1C(=O)C(Nc2ccccc2)=C(c2ccccc2)C1=O [SB-300079]	2
Cc1ccccc1COc1cc(-n2cnc3cc(Cl)ccc32)sc1C(N)=O [GW813349]	0
COc1cc2ncn(-c3cc(OCCCc4ccccc4)c(C(N)=O)s3)c2cc1OC [GSK205189]	0
COc1cc2ncn(-c3cc(OCc4ccncc4Br)c(C(N)=O)s3)c2cc1OC [GW854278]	0
O=C1NC(=O)C(c2ccccc2)=C1Nc1cccc(O)c1 [SB-390534]	0

Structure (SMILES)	%Inh [%]
Cc1cccc(-c2nc(Nc3ccc4c(cnn4C)c3)c3ccccc3n2)n1 [GW876731]	0
COc1ccc(CNC(=O)NC2CCN(c3ccnc(Nc4ccc(F)cc4)n3)C2)cc1 (stereo not drawn) [GSK1379706]	0
O=C(NCCNc1ccnc(Nc2ccc(F)cc2)n1)Nc1ccc2c(c1)OCO2 [GSK1379882]	0
CCS(=O)(=O)c1ccc(OC)c(Nc2ncc(-c3ccc(F)cc3)o2)c1.Cl [GW591947]	0
COC(=O)c1c(-c2ccccc2)c2cc(Br)ccc2c(=O)n1Cc1ccc(NC(=O)CCC(=O)O)cc1	0
O=C(Nc1n[nH]c2cc(-c3ccccc3F)ccc12)C1CC1 [SB-733371]	0
Cc1nn2c(=O)cc(N3CCOCC3)nc2n1Cc1cccc(Cl)c1Cl [GSK2342769]	0
O=c1cc(N2CCOCC2)nc2n(Cc3ccc(F)c(Cl)c3)ccn12 [GSK2297099]	0
Cc1nnc(-c2ccc(C)c(-c3ccc(C(=O)O)cc3)c2)o1 [GW608005]	0
Cc1c(Cn2c(C)nn3c(=O)cc(N4CCO[C@H](C)C4)nc23)cccc1C(F)(F)F [GSK2373690]	0
Nc1ncnc2c1ncn2-c1cccc(F)c1 [SKF-97560]	55
Nc1ncnc2c1ncn2-c1ccc(Cl)cc1 [AH2635]	0
CC(C)(C)c1ccc(C(=O)Nc2cn3cc(-c4ccccc4)ccc3n2)cc1	0
Nc1nc(-c2ccccc2F)c(-c2ccnc3ccccc23)s1 [GW560459]	0
CCC(=O)c1c(-c2ccccc2)c2cc(Cl)ccc2c(=O)n1Cc1cc(C(=O)NC2CC2)n(C)n1	6
CCS(=O)c1ccc(-c2coc3ccc(-c4nnc(C)o4)cc23)cc1 (stereo not drawn)	0
COc1ccc(-c2cc3c(C)nc(N)nc3n([C@H]3CC[C@H](OCCO)CC3)c2=O)cn1	0
O=C(Nc1ccc2c(c1)OCO2)NC1CCN(c2ccnc(NCc3ccc(F)cc3)n2)CC1 [GSK1379859]	0
